# Reference: PubChem BioAssay (NCATS)
# Results filed as inconclusive are left out. Where a call stands in place of a potency, no number is given. Active and inactive are the calls of the source. Calls follow the shape of the dose curve; as a rule, active = well fitted cell-killing curve with a large enough effect; inconclusive = small, poorly fitted or top-dose-only effect; inactive = flat fitted curve, though single readings scatter.
# Assay: Cell Viability - LYMP1-003 - Assay at 40 hr (AID 964); also: nearly all actives have a fitted effect of over 60% in size
# Settings: LYMP1-003 lymphoblastoid viability; series mostly up to 92.2 µM
# From the text: NIH Chemical Genomics Center [NCGC]
# NIH Molecular Libraries Screening Centers Network [MLSCN]
# National Institutes of Environmental Health Sciences [NIEHS]
# National Toxicology Program [NTP]
# We have developed a 1536-well cell-based assay for quantitative high throughput screening (qHTS) against a number of cell lines to determine in vitro cytotoxicity of small molecules. This particular assay uses a human lymphoblastoid cell line (LYMP1-003) purchased from Coriell Institute for Medical Research.
# NCGC Assay Protocol Summary:
# The CellTiter-Glo luminescent cell viability assay (Promega) is a homogeneous method to measure the number of viable cells in culture. The end point readout of this assay is based on quantitation of intracellular ATP, an indicator of metabolic activity, using the luciferase reaction. Luciferase catalyzes the oxidation of beetle Luciferin to oxyluciferin and light in the presence of ATP. The luminescent signal is proportional to amount of ATP present.
# Using the CellTiter-Glo luminescent cell viability assay, the amount of cellular ATP was measured in the lymphoblastoid cell line with complete culture medium following compound treatment for 40 hours. The assay was performed in opaque white Kalypsys 1536-well plates. In the screen, tetraoctylammonium bromide was used as positive control. Library compounds were measured for their ability to cause acute toxicity in the cell line, as reflected by a decrease in intracellular ATP levels, in a concentration-dependent manner. […] AC50 values were determined from concentration-response data modeled with the standard Hill equation.
# qHTS protocol for CellTiter Glo lymphoblastoid cellular assay
# [Step] [Parameter] [Value] [Description]
# 1. Reagent; 5 uL; 2500 lymphoblastoid cells/well
# 2. Time; 5 hr; 37 C incubation
# 4. Controls; 23 nL; Tetraoctylammonium bromide 6.4pM to 92 uM
# 5. Time; 40 hr; 37 C incubation
# 6. Reagent; 5 uL; CellTiter Glo reagent
# 7. Time; 30 min; Room Temperature
# 8. Detection; Luminescence; Viewlux plate reader
# Keywords: cell viability, cytotoxicity, lymphoblastoid cell line, luminescence, NTPHTS, NTPHTS_NCGC, NIEHS, DSSTox, MLSMR, MLSCN, NIH Roadmap, qHTS, NCGC
# Potency is read from the fitted curve at half-maximal effect.
row,SMILES,Potency
1,CC1(C)S[C@@H]2[C@H](NC(=O)[C@H](N)c3ccccc3)C(=O)N2[C@H]1C(=O)O,inactive
2,NCCO,inactive
3,CN(C)c1ccc(N=NS(=O)(=O)O)cc1,inactive
4,Nc1ccc(O)c(C(=O)O)c1,inactive
5,Nc1ccc([N+](=O)[O-])cc1O,inactive
6,CN1CCC[C@H]1c1cccnc1,inactive
7,O=c1cc(-c2ccccc2)oc2ccccc12,inactive
8,CN(C)CCC(c1ccc(Cl)cc1)c1ccccn1 (centres undefined),inactive
9,N=C1N=C(N)c2cc3ccccc3cc21,39.8 µM (active)
10,c1ccc2sc(SSc3nc4ccccc4s3)nc2c1,inactive
11,CC(C)NCC(O)COc1cccc2ccccc12 (centres undefined),inactive
12,COc1cc(/C=C/C(=O)CC(=O)/C=C/c2ccc(O)c(OC)c2)ccc1O,39.8 µM (active)
13,CCCOC(=O)c1ccc(O)cc1,inactive
14,O=C(O)/C=C\C(=O)O,inactive
15,Nc1nc2ccc([N+](=O)[O-])cc2s1,inactive
16,CN(C)c1ccc(C(=C2C=CC(=[N+](C)C)C=C2)c2ccccc2)cc1,0.631 µM (active)
17,c1cnc2c(c1)ccc1cccnc12,7.94 µM (active)
18,CCCCCCCCCCCCCCCCCC(=O)O,inactive
19,S=c1[nH]c2ccccc2s1,inactive
